Compounds with a hit are over-represented: about 2.2% of the library has one in this group of screens.
APP transl inh: inhibitors of APP translation via 5'UTR reporter, primary screen, APP 5'UTR luciferase, SH-SY5Y cells; SH-SY5Y APP 5'UTR-luciferase reporter, luminescence; inhibition, % at 2 µM; 190,000 compounds, 0.82% hits;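 active = inhibition above a set limit, derived from the sample mean plus 3 SD, cut at about 45% in these data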
Ba/F3 V617F tox: reduced viability of JAK2V617F-dependent Ba/F3 cells, primary screen, JAK2V617F inhibitor project, cell-based, Ba/F3 EpoR-JAK2V617F, luminescence; ATP luminescence; inhibition, % at 5.6 µM; 220,000 compounds, 1.1% hits;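 active = inhibition above the campaign mean plus 3 SD over all tested compounds, cut at about 24% in these data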;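 also: cytokine-independent growth of Ba/F3 cells driven by EpoR plus mutant JAK2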
KLF5 inh: KLF5 expression inhibitors, primary screen, DLD-1 cells, luminescence. DLD-1 KLF5 promoter-luciferase reporter. inhibition, % at 5 µM. 290,000 compounds, 0.23% hits;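 active = inhibition above a per-plate limit of that plate's mean compound inhibition plus 3 SD, cut at about 60% in these data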;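 also: higher means less KLF5 promoter-driven luciferase light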
aSyn 5UTR inh: MLPCN primary screen, SNCA 5' untranslated region. AID 1813, 2009. alpha-synuclein 5'UTR reporter, inhibitor activity. 300,000 compounds, 0.82% hits. inhibition, % (tested at 7.5 µM); in the data active = inhibition above about 60%;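 also: H4 neuroglioblastoma cells stably carrying SNCA 5'UTR luciferase fusion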
BaF3 tox: parental Ba/F3 cell viability inhibition, counter-screen for JAK2V617F inhibitor project, murine pro-B, CellTiter-Glo luminescence. CellTiter-Glo ATP luminescence. inhibition, % at 5.6 µM. 220,000 compounds, 1.1% hits. AID 1486, 2009;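 active = inhibition above a per-campaign cutoff, the mean inhibition of all tested compounds plus 3 SD, cut at about 27% in these data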
IEC-6 cytotox: cytotoxicity in IEC-6 intestinal epithelial cells, primary screen, cytotoxicity control for KLF5 inhibitor project, cell-based, luminescence; inhibition, % at 5 µM; 290,000 compounds, 0.78% hits; IEC-6 cytotoxicity, luminescence viability; AID 1825, 2009; in the data active = inhibition above about 22%
Each line names hits and unclear results; the compound was inactive in the other large screens.

COc1ccc(C2CC(c3cccs3)=NN2C(=O)CCl)cc1OC (centres undefined)	none (no result: APP transl inh, Ba/F3 V617F tox, BaF3 tox)
COCCCNC1=C(Cl)C(=O)c2ccccc2C1=O	none (no result: APP transl inh)
O=[N+]([O-])c1ccc2c(c1)N([O-])C1(CCCCC1)[N+]2=O	none (no result: APP transl inh, aSyn 5UTR inh)
O=C(c1ccccc1)N1C(=O)C(c2ccccc2)Oc2ccccc21 (centres undefined)	aSyn 5UTR inh 81.7 (no result: APP transl inh)
O=C(NCCc1ccccc1)c1ccc2nccnc2c1	aSyn 5UTR inh 63.1
CN1CCN(C2Cc3cc(Cl)ccc3Sc3cc(F)ccc32)CC1 (centres undefined)	aSyn 5UTR inh 101 (no result: APP transl inh, Ba/F3 V617F tox, KLF5 inh, BaF3 tox, IEC-6 cytotox)
O=C(Nc1ccnc(=O)[nH]1)c1sc2ccccc2c1Cl	none (no result: APP transl inh)
CCN(CC)CCN(C(=O)c1cc2c(ccc3ccccc32)oc1=O)c1nc2cc3c(cc2s1)OCCO3	aSyn 5UTR inh 78 (no result: APP transl inh, Ba/F3 V617F tox, BaF3 tox)
COC(=O)c1ccc(OC(=O)CS(=O)c2ccccc2[N+](=O)[O-])cc1 (centres undefined)	none
Cc1ccc(-c2csc(NC(=O)c3ccc(C)o3)n2)cc1	none
Cc1cc2ncc(-c3ncc(C(F)(F)F)cc3Cl)cn2n1	aSyn 5UTR inh 65
COc1ccc(C(=O)Nc2ccc3[nH]ccc3c2)cc1OC	none (no result: APP transl inh, Ba/F3 V617F tox, KLF5 inh, BaF3 tox, IEC-6 cytotox)
COc1cccc(NC(=O)CNC(=O)Cn2cnc3sc(C)c(C)c3c2=O)c1	none (no result: APP transl inh, Ba/F3 V617F tox, BaF3 tox)
O=C(N/N=C/c1ccc([N+](=O)[O-])o1)c1ccc2c(c1)OCO2	aSyn 5UTR inh 94 (no result: APP transl inh, Ba/F3 V617F tox, BaF3 tox)
COc1cc(/C=C2/SC(=S)N(Cc3ccccc3)C2=O)ccc1O	none (no result: APP transl inh, Ba/F3 V617F tox, BaF3 tox)
C=CCOc1ccc(C2N3CC4(C)CN2CC(CCC)(C3)C4=O)cc1 (centres undefined)	none (no result: aSyn 5UTR inh)
CN(C)CCCN(C(=O)c1ccc(S(=O)(=O)N2CCc3ccccc32)cc1)c1nc2ccc(F)cc2s1	none (no result: APP transl inh, Ba/F3 V617F tox, BaF3 tox)
Cc1ccc2c(c1)C(=O)C(=O)N2CCOc1ccccc1	APP transl inh 79, Ba/F3 V617F tox 92, BaF3 tox 87, IEC-6 cytotox 91
O=C(/C=C/Nc1ccc(S(=O)(=O)Nc2cnc3ccccc3n2)cc1)c1ccccc1	BaF3 tox 51.8 (no result: APP transl inh)
Cc1ccc(CNC(=O)CN2C(=O)COc3ccc(S(=O)(=O)N4CCCCC4)cc32)o1	none (no result: APP transl inh, Ba/F3 V617F tox, BaF3 tox)
CN(C)CCCN(C(=O)c1ccc(S(=O)(=O)N2CCc3ccccc3C2)cc1)c1nc2ccc(F)cc2s1	aSyn 5UTR inh 99 (no result: APP transl inh, Ba/F3 V617F tox, BaF3 tox)
CC1CCC/C(=N/Nc2ccc([N+](=O)[O-])cc2[N+](=O)[O-])C1 (centres undefined)	APP transl inh 79
CCOc1ccc(-c2cnc3n2CCC3)cc1	APP transl inh 45.7
CCCCN(CC)CCCNC(=O)c1cc2c(=O)n(CC)c3ccccc3c2s1	none (no result: APP transl inh, Ba/F3 V617F tox, BaF3 tox)
CCCN1CCC(=NNc2ccc(S(=O)(=O)N(CC)CC)cc2[N+](=O)[O-])CC1	APP transl inh 53, aSyn 5UTR inh 79
O=C(Nc1ccc(S(=O)(=O)N2CCOCC2)cc1)c1ccc(CN2CCc3ccccc3C2)cc1	Ba/F3 V617F tox 63, BaF3 tox 51
CCCCOc1ccc(OC(=O)Nc2cc(Cl)ccc2OC)cc1	none (no result: APP transl inh)
COc1cc2nc(=S)n3[nH]c(COc4ccccc4C)nc3c2cc1OC	none
Cc1ccc(CNC(=O)Cc2ccc(-c3ccccc3)cc2)cc1	aSyn 5UTR inh 73
CN1CCN(S(=O)(=O)c2ccc(N3CCN(C(c4ccccc4)c4ccccc4)CC3)nc2)CC1	none
Cc1cccc(C)c1-n1c(C)cc(/C=N\Nc2ccc([N+](=O)[O-])cn2)c1C	none
COc1ccc(N=C2C(=Nc3ccc(OC)cc3)N(c3ccc(N(C)C)cc3)C(=S)N2c2ccc(OC)cc2)cc1	aSyn 5UTR inh 99
COc1ccc(S(=O)(=O)N(CCCN2CCCC2=O)Cc2cc3cc(C)c(C)cc3[nH]c2=O)cc1	none
CCN(CC)S(=O)(=O)c1ccc(N2CCOCC2)c(NC(=O)C2CCCO2)c1 (centres undefined)	none (no result: APP transl inh)
O=C(NCc1cccnc1)c1ccc(NC(=O)c2ccco2)cc1	none
Nc1ccc(C(=O)N/N=C/c2cn(Cc3cccc(F)c3)c3ccccc23)cc1	aSyn 5UTR inh 70 (no result: APP transl inh, Ba/F3 V617F tox, BaF3 tox)
CCN(CC)C(=O)C(=O)N/N=C/c1ccc(F)cc1	none
CC(=O)Nc1cc(C)nn1-c1nc(C)cc(C)n1	none
COC(=O)CSC1=C(C#N)C(c2ccc(C)o2)CC(=O)N1 (centres undefined)	BaF3 tox 43
Cc1cccc2sc(N(CCCN(C)C)C(=O)CCc3ccccc3)nc12	aSyn 5UTR inh 62
Cc1ccc(C)c(S(=O)(=O)N2CCCCC2CCNC(=O)C(=O)NCc2ccncc2)c1 (centres undefined)	none (no result: APP transl inh, Ba/F3 V617F tox, KLF5 inh, BaF3 tox, IEC-6 cytotox)
COc1cc(C2CC(c3cccs3)=NN2C(=O)CCl)ccc1OC(F)F (centres undefined)	aSyn 5UTR inh 107.1 (no result: APP transl inh, Ba/F3 V617F tox, BaF3 tox)
COC(=O)CSC1=C(C#N)C(c2ccc(F)cc2)CC(=O)N1 (centres undefined)	BaF3 tox 43
COc1ccc2nc(Nc3nc(CSc4nc5ccccc5[nH]4)cc(=O)[nH]3)nc(C)c2c1	aSyn 5UTR inh 103
CCOC(=O)C1CCN(S(=O)(=O)c2ccc(CNC(=O)c3ccccc3)s2)CC1	none (no result: APP transl inh, Ba/F3 V617F tox, BaF3 tox)
CCC(CC)C(=O)c1c[nH]c(C(=O)O)c1	none
COc1ccc(NC(=O)CN2C(=O)CSC(C)C2=O)c(OC)c1 (centres undefined)	BaF3 tox 29.8
CC(C)c1onc(C(=O)Nc2sc3c(c2C#N)CCC3)c1[N+](=O)[O-]	none
COc1ccc(CCNC(=O)[C@H](C)NC(=O)N2CCn3c2nc2ccccc23)cc1OC	none (no result: APP transl inh, Ba/F3 V617F tox, BaF3 tox)
S=C(c1ccc(-c2ccccc2)cc1)N1CCOCC1	aSyn 5UTR inh 64 (no result: APP transl inh, Ba/F3 V617F tox, BaF3 tox)
Cc1cnc(NC(=O)c2nn(C)cc2[N+](=O)[O-])s1	none
CCc1nnc(N/N=C/c2c(Cl)cccc2Cl)n1N	IEC-6 cytotox 62
COc1ccc(N(C(=O)c2ccco2)C(C(=O)NC2CCCC2)c2ccc(N3CCOCC3)cc2)c(OC)c1 (centres undefined)	none (no result: APP transl inh, Ba/F3 V617F tox, BaF3 tox)
O=C(Nc1ccc(Cl)cc1)Nc1csc([N+](=O)[O-])c1	Ba/F3 V617F tox 29.8, BaF3 tox 72.4 (no result: APP transl inh)
CCOC(=O)c1cnc(-n2nc(C)cc2C)nc1NNc1cc(-c2ccccc2)nc(C)n1	APP transl inh 56, aSyn 5UTR inh 93
Cc1cccc(N2CCN(C(=O)c3ccc4ncsc4c3)CC2)c1C	APP transl inh 80, Ba/F3 V617F tox 60, BaF3 tox 54, IEC-6 cytotox 36 (no result: aSyn 5UTR inh)
Cc1ccc(C)c(OCC(O)CN2CCC(CN3C(=O)c4cccc5cccc(c45)C3=O)CC2)c1 (centres undefined)	APP transl inh 69.3
On1onc2c3cc(-c4ccccc4)nc3ccc21	APP transl inh 61, Ba/F3 V617F tox 100, BaF3 tox 97 (no result: aSyn 5UTR inh)
COc1cccc(C2CC(=O)Nc3cc4c(cc32)OCCO4)c1OC(C)C (centres undefined)	none (no result: aSyn 5UTR inh)
O=C(C1=C[C@H](c2ccccc2)C[C@H](OCCCCO)O1)N1CCN(Cc2ccccc2)CC1	none
CC(=O)Nc1cccc(C(=O)OCC(=O)NNC(=O)c2cccs2)c1	none (no result: APP transl inh, Ba/F3 V617F tox, KLF5 inh, BaF3 tox, IEC-6 cytotox)
